In the library only some 4.1% were active in any assay of this set; here they are far more common.
LEDGF integ inh – blocks HIV-1 LEDGF/p75-dependent DNA integration | TR-FRET IN-LEDGF/p75 DNA integration, Eu/Cy5 | inhibition, % at 3.7 µM | 0.64% of 370,000 active | AID 743269;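 active = inhibition above the screen-wide mean plus 3 SD, cut at about 13% in these data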;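 also: signal is the Cy5 over europium emission ratio at 671 and 618 nm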
PRMT1 FP inh – PRMT1 (human) inhibition, primary screen. recombinant PRMT1, activity-based probe fluorescence polarization. inhibition, % at 2.79 µM. Q99873. AID 652257. 1.3% of 370,000 active;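 active = inhibition above about 21% made by adding two undisclosed values, limit read from the data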
ABHD5 PLIN5 PPI – ABHD5-PLIN5 protein interaction inhibition | Q00G26+Q8WTS1 | Split G. princeps luciferase complementation, luminescence, 4 h | AID 602281 | 0.78% of 360,000 active | inhibition, % at 4 µM;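 active = inhibition above the mean inhibition across every tested compound plus 3 SD, cut at about 22% in these data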
MBD2 DNA inh – inhibitors of human MBD2 binding to methylated oligonucleotide. Q9UBB5. TR-FRET. inhibition, % at 4.4 µM. 0.31% of 370,000 active. AID 686964; in the data active = inhibition above about 13%
rCAG binder-1 – binds r(CAG) RNA repeats; r(CAG) RNA repeat, TO-PRO-1 dye displacement fluorescence; inhibition, % at 3 µM; AID 651821; 1.3% of 370,000 active;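 active = inhibition above the plate cutoff, the mean of all test compounds on that plate plus 3 SD, cut at about 35% in these data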;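 also: higher means more dye released from RNA so lower well fluorescence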
UHRF1 MBD2 ctr – UHRF1 methyl-DNA binding inhibition | UHRF1 binding to methylated oligo, TR-FRET | 0.75% of 370,000 active | Q96T88 | inhibition, % at 4.4 µM; in the data active = inhibition above about 21%;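 also: UHRF1 SRA domain binding a hemimethylated CpG hairpin DNA probe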
Target sequence (Q96T88 whole entry, looked up, the tested form may be a part): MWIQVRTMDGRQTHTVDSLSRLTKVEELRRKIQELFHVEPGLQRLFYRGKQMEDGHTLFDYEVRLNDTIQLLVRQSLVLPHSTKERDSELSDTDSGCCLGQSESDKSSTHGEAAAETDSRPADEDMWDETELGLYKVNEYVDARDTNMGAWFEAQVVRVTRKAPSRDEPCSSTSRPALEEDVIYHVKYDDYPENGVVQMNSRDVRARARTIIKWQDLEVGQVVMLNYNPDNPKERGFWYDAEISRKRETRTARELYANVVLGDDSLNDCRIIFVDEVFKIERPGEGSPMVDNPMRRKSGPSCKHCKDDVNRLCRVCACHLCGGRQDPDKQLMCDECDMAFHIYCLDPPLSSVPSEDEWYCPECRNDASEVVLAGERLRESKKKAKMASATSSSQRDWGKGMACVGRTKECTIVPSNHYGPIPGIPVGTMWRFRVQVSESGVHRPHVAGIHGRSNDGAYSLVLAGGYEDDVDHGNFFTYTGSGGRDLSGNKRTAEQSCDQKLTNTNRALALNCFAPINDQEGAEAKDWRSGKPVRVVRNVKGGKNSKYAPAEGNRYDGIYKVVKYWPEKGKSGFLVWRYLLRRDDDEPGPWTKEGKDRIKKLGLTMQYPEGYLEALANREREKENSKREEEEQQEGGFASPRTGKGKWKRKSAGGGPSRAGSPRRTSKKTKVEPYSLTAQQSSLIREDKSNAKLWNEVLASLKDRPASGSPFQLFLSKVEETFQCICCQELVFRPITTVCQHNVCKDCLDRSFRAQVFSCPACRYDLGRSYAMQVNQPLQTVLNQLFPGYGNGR
rCAG binder conf – r(CAG) RNA repeat binding, confirmation; inhibition, % at 3 µM; shares compounds with rCAG binder-1; TO-PRO-1 dye displacement fluorescence; AID 652065; 70% of 4,300 active;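 active = inhibition above a per-plate cutoff, the mean inhibition of sample wells plus 3 SD, cut at about 35% in these data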;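 also: loss of TO-PRO-1 fluorescence as compound displaces dye from 1x1 AA loop RNA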
DNA CAG counter – DNA CAG dye complex inhibition counter-screen; inhibition, % at 3 µM; shares compounds with rCAG binder-1; AID 652068; d(CAG) DNA oligo TO-PRO-1 dye displacement, fluorescence; 94% of 4,300 active;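 active = inhibition above its plate's cutoff, the mean test-well inhibition plus 3 SD, cut at about 4.8% in these data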;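 also: hits displace the dye from DNA and so lower well fluorescence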
dCAG dye DR – disrupts DNA CAG TO-PRO-1 complex in dose response. shares compounds with rCAG binder-1. 20% of 250 active. IC50, µM. DNA CAG/GTC duplex TO-PRO-1 dye displacement fluorescence; in the data active = IC50 below about 10 µM
dCAG DNA bind – counter-screen for rCAG binders: DNA CAG TO-PRO-1 complex inhibitors, late stage. shares compounds with rCAG binder-1. d(CAG) DNA duplex TO-PRO-1 dye displacement, fluorescence. IC50, µM. 80% of 30 active
rCAG binder-2 – binds r(CAG) RNA repeats in late stage dose response; AID 720651; IC50, µM; r(CAG) RNA TO-PRO-1 dye displacement, fluorescence; shares compounds with rCAG binder-1; 100% of 30 active
Each line names hits and unclear results; the compound was inactive in the other large screens (follow-up assays come after a bar, where shown). Unless noted, no rule for the calls is given here.

CCCOc1ccc(N2C(=O)CC(S/C(N)=N/N=C(\C)c3cccs3)C2=O)cc1 (configuration not stated)	rCAG binder-1 65.7 | rCAG binder conf 70.3 | DNA CAG counter 26.0 | dCAG dye DR inactive
COCCn1c(SCC#N)nnc1-c1ccccc1	none
O=C(O)Cc1ccc(N=Nc2c(O)c(C(=O)O)cc3ccccc23)cc1	rCAG binder-1 87.0 | rCAG binder conf 58.1 | DNA CAG counter 23.3
CN1/C(=C\C=Nc2ccc3ccccc3c2)C(C)(C)c2ccccc21	none (no result: LEDGF integ inh, PRMT1 FP inh, MBD2 DNA inh, rCAG binder-1, UHRF1 MBD2 ctr)
CN1c2ccccc2C(O)=C(C(=S)Nc2ccc(F)c(Cl)c2)S1(=O)=O	rCAG binder-1 82 | rCAG binder conf 72 | DNA CAG counter 32
COc1cccc(-c2ccc(C#N)c(=O)[nH]2)c1	none
O=C(c1ccccc1NS(=O)(=O)c1ccc(Cl)cc1)N1CCc2ccccc21	rCAG binder-1 47 | rCAG binder conf 61 | DNA CAG counter 15
CCN(CC)C(=O)CC[C@@H]1CC[C@]2(CCCN(C(=O)c3cccnc3)C2)O1	none (no result: ABHD5 PLIN5 PPI)
Nc1ccn([C@@H]2O[C@H](C(=O)N3CCN(CCO)CC3)[C@@H](O)[C@H]2O)c(=O)n1	none (no result: ABHD5 PLIN5 PPI)
CNc1ccccc1/C(O)=C(\C#N)C(=O)NCc1cccc2ccccc12	none (no result: ABHD5 PLIN5 PPI)
Cc1ccc(F)c(S(=O)(=O)NC(=O)C2(C)CCN2C(=O)C2(c3ccc(Cl)cc3)CCC2)c1 (configuration not stated)	rCAG binder-1 36 | rCAG binder conf 63 | DNA CAG counter 24
COC(=O)[C@]12C[C@H](CC(=O)N3CCN(C(=O)c4ccco4)CC3)C(=O)N(CCc3ccc(OC)c(OC)c3)C1=C[C@H](C(C)(C)C)O[C@@H]2C	none (no result: ABHD5 PLIN5 PPI)
C(=N\Nc1nncc2ccccc12)/c1cccnc1	none (no result: ABHD5 PLIN5 PPI)
O=C(CN1C(=O)/C(=C2/SC(=S)N(CCS(=O)(=O)O)C2=O)c2ccccc21)Nc1cccc(Br)c1	rCAG binder-1 73 | rCAG binder conf 80 | DNA CAG counter 49
Clc1cccc(Cc2c(-c3cccc(Cl)c3)nc3c4ccccc4ccn23)c1	none
CC(C)NS(=O)(=O)c1ccc(OCC(=O)N2CCCC2)cc1	none
O=C(NC1CCN(S(=O)(=O)c2cccc([N+](=O)[O-])c2)CC1)C1CCCCC1	none
COC(=O)C1CN(C2CCCC2)CCS(=O)(=O)N1Cc1ccc(Cl)cc1 (configuration not stated)	none (no result: ABHD5 PLIN5 PPI)
Oc1ccc2ccccc2c1/C=C/c1ccc2c(Br)cc(Br)c(O)c2n1	rCAG binder-1 48.0 | rCAG binder conf 50.5 | DNA CAG counter 32.0
CCN(CC)c1ccc(/C=N/NC(=O)Cc2nnc(NC(=O)Nc3ccccc3)s2)cc1	rCAG binder-1 60 | rCAG binder conf 40 | DNA CAG counter 27
COc1cccc(N=Nc2c(=O)[nH]n3c(=O)c4c([nH]c23)CCC4)c1	rCAG binder-1 39 | rCAG binder conf inactive | DNA CAG counter 7.6
N#C/C(=N\Nc1cccc(Cl)c1)C(=O)c1ccccc1	rCAG binder-1 73 | rCAG binder conf 44 | DNA CAG counter 11
COCCNC(=S)N(C)[C@H]1C[C@H]2c3[nH]c4c(-c5ccccc5)cccc4c3CCN2C[C@H]1[C@H](C)O	none (no result: ABHD5 PLIN5 PPI)
Cc1ccc(S(=O)(=O)N2[C@@H](c3ccc(Br)cc3)C(C(=O)O)=CC[C@H]2c2cccc(C)c2)cc1	none
CCCC1CCC2(CCCN2CCOC(=O)Nc2ccc(Br)cc2)CC1 (configuration not stated)	none (no result: ABHD5 PLIN5 PPI, rCAG binder-1)
O=C(O)/C(=C\c1ccc(Br)cc1)c1ccc(S(=O)(=O)N2CCCCC2)s1	rCAG binder-1 47 | rCAG binder conf 67 | DNA CAG counter 25 | dCAG dye DR inactive | dCAG DNA bind 8.3 | rCAG binder-2 2.8
Cc1c(Br)c([N+](=O)[O-])nn1CCCC(=O)N1CCN(c2ccccc2)CC1	none
C#CCNC(=O)C[C@H]1C[C@@]2(C(=O)OC)C(=C[C@H](C3CCCC3)O[C@@H]2C)N(CCc2ccc(OC)c(OC)c2)C1=O	none (no result: ABHD5 PLIN5 PPI)
CCCc1c(O)nc(SC2CC(=O)N(c3ccc(C)c(Cl)c3)C2=O)[nH]c1=O (configuration not stated)	none
CCn1c2ccccc2c2n[nH]c(=S)nc21	none
N#CC(C#N)=C(Nc1ccc(F)cc1)SCc1cccc(Br)c1	rCAG binder-1 47 | rCAG binder conf 51 | DNA CAG counter 16 | dCAG dye DR inactive
CCOC(=O)C(Cc1ccccc1)CP(=O)(OC)[C@@H](C)NC(=O)OCc1ccccc1 (some centres not stated)	none (no result: ABHD5 PLIN5 PPI)
Cc1ccc(NC(=S)N(Cc2ccc(Cl)cc2)Cc2ccc(C(=O)O)cc2)cc1Cl	rCAG binder-1 76 | rCAG binder conf 69 | DNA CAG counter 28 | dCAG dye DR inactive
O=c1[nH]n2c(=O)c3c([nH]c2c1N=Nc1cccc(C(F)(F)F)c1)CCCC3	rCAG binder-1 99 | rCAG binder conf 76 | DNA CAG counter 42
CN1[C@@H](Cc2ccccc2)COc2cc(N3CCCC3)ccc2S1(=O)=O	none (no result: ABHD5 PLIN5 PPI)
Cn1ncc2c(Nc3cccc(Cl)c3)nc(Nc3cccc(Cl)c3)nc21	rCAG binder-1 36 | rCAG binder conf inactive | DNA CAG counter 7.5
COc1cc(/C=C(\CC(=O)O)c2nc3ccccc3s2)ccc1OCC(=O)Nc1ccccc1F	rCAG binder-1 58.8 | rCAG binder conf 62.1 | DNA CAG counter 22.6
CCOC(=O)c1cccc(-c2cc(C(C)=O)c3n(c2=O)CCC3)c1	none (no result: ABHD5 PLIN5 PPI)
CC(=O)N1c2cc(S(=O)(=O)Nc3c(C)n(C)n(-c4ccccc4)c3=O)c(Br)cc2CC1C (configuration not stated)	none (no result: ABHD5 PLIN5 PPI)
Cc1cccc(-n2nc(C)c3c(C(=O)O)cc(-c4cccs4)nc32)c1	rCAG binder-1 80.8 | rCAG binder conf 73.6 | DNA CAG counter 33.7 | dCAG dye DR 6.32 | dCAG DNA bind 1.41 | rCAG binder-2 0.578
COc1ccc(OCC(=O)NC(=S)Nc2ccc(S(=O)(=O)Nc3cc(OC)nc(OC)n3)cc2)cc1	rCAG binder-1 52.4 | rCAG binder conf 52.6 | DNA CAG counter 19.7
CC1CCN(S(=O)(=O)c2ccc3c(c2)c(=O)c(C(=O)NCc2cccs2)cn3C)CC1	rCAG binder-1 42.9 | rCAG binder conf inactive | DNA CAG counter 7.5
